Assay results taken from PubChem BioAssay (EPA / NIEHS).
Active and inactive are the calls of the source. Rule for the calls: active = hit-call score of the fitted dose curve at least 0.9, where 1 is the maximum; inactive = score below 0.9.

Read-out: Insulin Like Growth Factor 1 (IGF1), IGF1 (gene 3479)
Test: LTEA_HepaRG_IGF1: Life Technologies and Expression Analysis (LTEA) Assay for Insulin Like Growth Factor 1 (IGF1) using HepaRG (AID 2283506)
Conditions: mRNA level, 48 h; actives raise or lower the signal
Method in brief: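 qRT-PCR readout of IGF1 mRNA, normalized to three housekeeping genes, after 48 h chemical exposure of HepaRG cells. Concentrations: 8-point half-log series, top 100 uM, 0.5% DMSO vehicle. Gain or loss fitted against DMSO baseline.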

Row | SMILES | outcome | AC50
1 | c1ccc2n[nH]nc2c1 | inactive | –
2 | Cc1oc2c(NC(=O)c3c(Cl)cccc3Cl)cccc2c1C(C)(C)O | – | 28.6 µM (active)
3 | Cc1cc(F)ccc1-c1cc(N2CC[C@@H](O)[C@H]2CO)ncc1N(C)C(=O)C(C)(C)c1cc(C(F)(F)F)cc(C(F)(F)F)c1 | – | 17.3 µM (active)
4 | CC(C)(c1cc(Br)c(O)c(Br)c1)c1cc(Br)c(O)c(Br)c1 | – | 77 µM (active)
5 | CN1C(=O)N(c2ccccc2Br)Cc2cnc(Nc3ccc4c(c3)OCC(CO)O4)nc21 (stereo unspecified) | – | 32.7 µM (active)
6 | CCOC(=O)O[C@H](C)OC(=O)c1ccc2c(c1)cc(C(=O)NC1CCN(C(C)C)CC1)n2Cc1cc(-c2ccc(Cl)s2)on1 | inactive | –
7 | CCCCCCCCOC(=O)c1cc(O)c(O)c(O)c1 | inactive | –
8 | CN(C)c1ccc(C(=C2C=CC(=[N+](C)C)C=C2)c2ccc(N(C)C)cc2)cc1 | – | 1.44 µM (active)
9 | COc1ccc2cc(S(=O)(=O)N[C@H](CC(=O)N[C@H](Cc3ccc(CN4[C@H](C)CCC[C@@H]4C)cc3)C(=O)N(C)C(C)C)c3ccc4c(c3)OCO4)ccc2c1 | – | 21.2 µM (active)
10 | CCN(Cc1cccc(S(=O)(=O)O)c1)c1ccc(C(=C2C=CC(=[N+](CC)Cc3cccc(S(=O)(=O)O)c3)C=C2)c2ccccc2S(=O)(=O)[O-])cc1 | inactive | –
11 | Oc1ccc2ccccc2c1 | inactive | –
12 | Clc1cc(Cl)c2c(c1)N=C1CCCCCN1C2 | – | 5.03 µM (active)
13 | CC(C)(O)c1ccc(CNC(=O)c2cccnc2Oc2ccc3nonc3c2)cc1 | – | 22.7 µM (active)
14 | O=C(O)Cn1c(=O)n(Cc2ccc(Br)cc2F)c(=O)c2ccc(Cl)cc21 | inactive | –
15 | CC/C(=C(/CC)c1ccc(O)cc1)c1ccc(O)cc1 | inactive | –
16 | COc1cc(C(=O)NC2CCN(C)CC2)ccc1Nc1ncc2c(n1)N(C1CCCC1)CC(F)(F)C(=O)N2C | – | 3.45 µM (active)
17 | CCN(CC)C(=O)c1cc(S(=O)(=O)Cc2ccccc2)c(N2CCC(c3ccccc3)CC2)cc1N(CC)CCN(C)C | inactive | –
18 | CC[C@@H]1C[C@H](N(Cc2cc(C(F)(F)F)cc(C(F)(F)F)c2)C(C)=O)c2cc(C(F)(F)F)ccc2N1C(=O)OC(C)C | – | 5.09 µM (active)
19 | c1ccc2ccccc2c1 | inactive | –

Row | SMILES | outcome | AC50
20 | CCCCCCCCCCCO | inactive | –
21 | Cc1ccc(C(C)C)cc1 | inactive | –
22 | OC12N=C(c3ccccc3)SC1Cc1cc(Cl)ccc12 (stereo unspecified) | – | 13.3 µM (active)
23 | CN(C)C(=O)C1(N2CCCCC2)CCN(CC[C@@]2(c3ccc(Cl)c(Cl)c3)CN(C(=O)c3ccccc3)CCO2)CC1 | – | 90.9 µM (active)
24 | O=CCCCC=O | inactive | –
25 | NCc1cccc(C2CCN(C(=O)c3ccc(C#Cc4ccccc4F)o3)CC2)c1 | inactive | –
26 | COc1cccc([C@H](O)C2CCN(CCc3ccc(F)cc3)CC2)c1OC | inactive | –
27 | CC(C)(C)c1csc(-c2cc3cc(OCc4ccccc4CC(=O)O)ccc3o2)n1 | – | 12.4 µM (active)
28 | O=c1[nH]sc2ccccc12 | inactive | –
29 | O=c1c(-c2ccc(O)cc2)coc2cc(O)cc(O)c12 | inactive | –
30 | CCCCCCCC[Si](OCC)(OCC)OCC | inactive | –
31 | CCCCOC(=O)CC(CC(=O)OCCCC)(OC(C)=O)C(=O)OCCCC | inactive | –
32 | CCCCCCCCN(C)CCCCCCCC | inactive | –
33 | CC[C@H](NC(=O)c1cc(F)ccc1NS(=O)(=O)c1cccc2cccnc12)c1ccccc1 | – | 12.4 µM (active)
34 | CCCCCCCCCCCC[N+](C)(C)C | – | 77.5 µM (active)
35 | O=C1CCC(C2CCCCC2)CC1 | inactive | –
36 | O=C1c2ccccc2C(=O)N1CCc1noc(-c2ccc(CN3CCCCCC3)s2)n1 | inactive | –
37 | CC1=CC(=O)/C(=C(/C)O)C(=O)O1 | inactive | –
38 | CCO[Si](CCCNC(N)=O)(OCC)OCC | inactive | –

Read-out: Intercellular Adhesion Molecule 1 (ICAM1), ICAM1 (gene 3383)
Test: LTEA_HepaRG_ICAM1: Life Technologies and Expression Analysis (LTEA) Assay for Intercellular Adhesion Molecule 1 (ICAM1) using HepaRG (AID 2283507)
Conditions: mRNA level, 48 h; actives raise or lower the signal
Method in brief: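 Gain or loss of transcript in HepaRG hepatic cells is quantified by qRT-PCR after 48 h chemical exposure (up to 100 uM, half-log steps), with DMSO as baseline.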

Row | SMILES | outcome | AC50
39 | c1ccc2n[nH]nc2c1 | inactive | –
40 | Cc1oc2c(NC(=O)c3c(Cl)cccc3Cl)cccc2c1C(C)(C)O | – | 50 µM (active)
41 | Cc1cc(F)ccc1-c1cc(N2CC[C@@H](O)[C@H]2CO)ncc1N(C)C(=O)C(C)(C)c1cc(C(F)(F)F)cc(C(F)(F)F)c1 | – | 22.4 µM (active)
42 | CC(C)(c1cc(Br)c(O)c(Br)c1)c1cc(Br)c(O)c(Br)c1 | – | 74.5 µM (active)
43 | CN1C(=O)N(c2ccccc2Br)Cc2cnc(Nc3ccc4c(c3)OCC(CO)O4)nc21 (stereo unspecified) | inactive | –
44 | CCOC(=O)O[C@H](C)OC(=O)c1ccc2c(c1)cc(C(=O)NC1CCN(C(C)C)CC1)n2Cc1cc(-c2ccc(Cl)s2)on1 | inactive | –
45 | CCCCCCCCOC(=O)c1cc(O)c(O)c(O)c1 | inactive | –
46 | CN(C)c1ccc(C(=C2C=CC(=[N+](C)C)C=C2)c2ccc(N(C)C)cc2)cc1 | – | 73.1 µM (active)
47 | COc1ccc2cc(S(=O)(=O)N[C@H](CC(=O)N[C@H](Cc3ccc(CN4[C@H](C)CCC[C@@H]4C)cc3)C(=O)N(C)C(C)C)c3ccc4c(c3)OCO4)ccc2c1 | – | 12 µM (active)
48 | CCN(Cc1cccc(S(=O)(=O)O)c1)c1ccc(C(=C2C=CC(=[N+](CC)Cc3cccc(S(=O)(=O)O)c3)C=C2)c2ccccc2S(=O)(=O)[O-])cc1 | inactive | –
49 | Oc1ccc2ccccc2c1 | inactive | –
50 | Clc1cc(Cl)c2c(c1)N=C1CCCCCN1C2 | inactive | –
51 | CC(C)(O)c1ccc(CNC(=O)c2cccnc2Oc2ccc3nonc3c2)cc1 | inactive | –
52 | O=C(O)Cn1c(=O)n(Cc2ccc(Br)cc2F)c(=O)c2ccc(Cl)cc21 | inactive | –
53 | CC/C(=C(/CC)c1ccc(O)cc1)c1ccc(O)cc1 | inactive | –
54 | COc1cc(C(=O)NC2CCN(C)CC2)ccc1Nc1ncc2c(n1)N(C1CCCC1)CC(F)(F)C(=O)N2C | – | 83.7 µM (active)
55 | CCN(CC)C(=O)c1cc(S(=O)(=O)Cc2ccccc2)c(N2CCC(c3ccccc3)CC2)cc1N(CC)CCN(C)C | – | 19 µM (active)
56 | CC[C@@H]1C[C@H](N(Cc2cc(C(F)(F)F)cc(C(F)(F)F)c2)C(C)=O)c2cc(C(F)(F)F)ccc2N1C(=O)OC(C)C | inactive | –
57 | c1ccc2ccccc2c1 | inactive | –

Row | SMILES | outcome | AC50
58 | CCCCCCCCCCCO | inactive | –
59 | Cc1ccc(C(C)C)cc1 | inactive | –
60 | OC12N=C(c3ccccc3)SC1Cc1cc(Cl)ccc12 (stereo unspecified) | inactive | –
61 | CN(C)C(=O)C1(N2CCCCC2)CCN(CC[C@@]2(c3ccc(Cl)c(Cl)c3)CN(C(=O)c3ccccc3)CCO2)CC1 | – | 47.2 µM (active)
62 | O=CCCCC=O | inactive | –
63 | NCc1cccc(C2CCN(C(=O)c3ccc(C#Cc4ccccc4F)o3)CC2)c1 | inactive | –
64 | COc1cccc([C@H](O)C2CCN(CCc3ccc(F)cc3)CC2)c1OC | inactive | –
65 | CC(C)(C)c1csc(-c2cc3cc(OCc4ccccc4CC(=O)O)ccc3o2)n1 | inactive | –
66 | O=c1[nH]sc2ccccc12 | inactive | –
67 | O=c1c(-c2ccc(O)cc2)coc2cc(O)cc(O)c12 | inactive | –
68 | CCCCCCCC[Si](OCC)(OCC)OCC | inactive | –
69 | CCCCOC(=O)CC(CC(=O)OCCCC)(OC(C)=O)C(=O)OCCCC | inactive | –
70 | CCCCCCCCN(C)CCCCCCCC | inactive | –
71 | CC[C@H](NC(=O)c1cc(F)ccc1NS(=O)(=O)c1cccc2cccnc12)c1ccccc1 | inactive | –
72 | CCCCCCCCCCCC[N+](C)(C)C | – | 76.4 µM (active)
73 | O=C1CCC(C2CCCCC2)CC1 | inactive | –
74 | O=C1c2ccccc2C(=O)N1CCc1noc(-c2ccc(CN3CCCCCC3)s2)n1 | inactive | –
75 | CC1=CC(=O)/C(=C(/C)O)C(=O)O1 | inactive | –
76 | CCO[Si](CCCNC(N)=O)(OCC)OCC | inactive | –
